High-throughput results (PubChem BioAssay)
The entries come from a sample that favours hits as a whole.
BL2 CD40 inh = CD40 pathway inhibition in BL2 cells | BL2 NF-kB luciferase reporter, CD40L-induced, 4 h | inhibition, % at 10 µM | 83,000 compounds, 0.94% hits;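 active = mean inhibition of at least 50% with a set share of replicates also reaching that level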
Large screens that a line does not name were inactive; [ ] = another dose, or the depositor's remark.

O=C1CNC[C@@H]2[C@H](c3ccc(Br)cc3)[C@H](CO)N12	none
Fc1ccc(CN2CC3NC(C2)C3c2ccc(Br)cc2)cc1 (stereo unspecified)	none
COc1cccc(-c2ccc3n(c2=O)C[C@@H]2[C@@H](CO)[C@H](C(=O)O)[C@H]3N2Cc2ccccc2F)c1	none
CCC(=O)N1[C@@H]2Cn3c(ccc(C4=CCCC4)c3=O)[C@H]1[C@@H](C(=O)OC)[C@@H]2CO	none
CC(=O)OC(C)(C)/C=C/C(=O)C(C)(O)C1C(O)CC2(C)C3CC=C4C(CC(O)C(=O)C4(C)C)C3(C)C(=O)CC12C (stereo unspecified)	BL2 CD40 inh 60
COc1cccc(-c2ccc([C@@H]3[C@H]4CN(C(=O)Cc5ccncc5)CCCCN4[C@H]3CO)cc2)c1	none
C/C=C/c1ccc(C2[C@@H]3CN(Cc4cccc(F)c4)C[C@H]2N3)cc1 (stereo partly specified)	none
O=C(O)[C@@H]1[C@@H](CO)[C@@H]2Cn3c(ccc(-c4ccncc4)c3=O)[C@H]1N2C(=O)C1CCCCC1	none
COC(=O)[C@H]1[C@H](CO)[C@H]2Cn3c(cccc3=O)[C@@H]1N2Cc1nccs1	none
O=[N+]([O-])c1ccc(N2CCCCC2)c2ncccc12	none
CC=Cc1ccc2n(c1=O)C[C@H]1[C@H](CO)[C@@H](C(=O)OC)[C@@H]2N1S(=O)(=O)c1ccccc1C (mixture of isomers)	none
O=C(O)[C@@H]1[C@@H](CO)[C@@H]2Cn3c(ccc(-c4ccc(F)cc4)c3=O)[C@H]1N2CC1CCCCC1	none
CC(=O)OC1C(=O)OCC23CCC4(C)OC4C2OC2CC(OC(=O)C=CC=CC(=O)OCCC1C)C3(C)C21CO1 (stereo unspecified)	BL2 CD40 inh 68
COc1ccc(OC(=O)N(C)C[C@@H]2OCc3ccccc3-c3c(n(C)c4ccccc34)C(=O)N([C@@H](C)CO)C[C@H]2C)cc1	none
C/C=C/c1ccc(C2[C@@H]3CN(Cc4cocn4)C[C@H]2N3)cc1 (stereo partly specified)	none
COC(=O)[C@H]1[C@H](CO)[C@H]2Cn3c(cccc3=O)[C@@H]1N2C(=O)C1CC1	none
CCN1C[C@]2(COC)CCC(OC)[C@@]34C5C[C@]6(O)[C@H](OC(=O)c7ccc(OC)cc7)C5[C@@](OC(C)=O)(C[C@H]6OC)[C@@H]([C@H](OC)C23)[C@@H]14 (stereo partly specified)	none
COC(=O)[C@@H]1[C@@H](CO)[C@@H]2Cn3c(ccc(-c4ccccc4)c3=O)[C@H]1N2S(=O)(=O)c1ccccc1C	none
C[C@@H]1O[C@@H](O[C@H]2C[C@@H](O)[C@]3(CO)[C@H]4[C@H](O)C[C@]5(C)[C@@H](C6COC(=O)C6)CC[C@]5(O)[C@@H]4CC[C@]3(O)C2)[C@H](O)[C@H](O)[C@H]1O (stereo partly specified)	BL2 CD40 inh 67
O=C(Cc1ccccc1)N1CCCCN2[C@@H](CO)[C@H](c3ccc(C#Cc4ccccc4)cc3)[C@@H]2C1	none
O=C(O)[C@@H]1[C@@H](CO)[C@@H]2Cn3c(ccc(-c4ccncc4)c3=O)[C@H]1N2S(=O)(=O)c1ccccc1F	none
COC(=O)[C@@H]1[C@@H](CO)[C@@H]2Cn3c(ccc(C4=CCCC4)c3=O)[C@H]1N2C(=O)CC1CC1	none
CC(=NNC(=S)N1CC2CCC(CC2)C1)c1nccs1	BL2 CD40 inh 66
C[C@H]1CCCC(=O)CCC/C=C/c2cc(O)cc(O)c2C(=O)O1	BL2 CD40 inh 43
C[C@@H]1CN([C@H](C)CO)C(=O)c2c(c3ccccc3n2C)-c2ccccc2CO[C@H]1CN(C)C(=O)Oc1ccccc1	none
C[C@]12CC[C@H]3[C@@H](CCC4=CC(=O)CC[C@@]43C)[C@@H]1CC[C@H]2O	none
O=C1NC2C(O)C(O)C(O)C(O)C2c2cc3c(c(O)c21)OCO3 (stereo unspecified)	BL2 CD40 inh 97.1
O=C(Cc1ccccn1)N1CCCCN2[C@H](CO)[C@H](c3ccc(-c4ccccc4F)cc3)[C@@H]2C1	none
O=C(C1CC1)N1C[C@@H]2N[C@H](C1)C2c1ccc(-c2cncnc2)cc1 (stereo partly specified)	none
O=C(Cc1ccncc1)N1CCCCN2[C@H](CO)[C@@H](c3ccc(C#Cc4ccccc4F)cc3)[C@@H]2C1	none
O=C(C1CC1)N1C[C@@H]2N[C@H](C1)[C@@H]2c1ccc(-c2ccncc2)cc1	BL2 CD40 inh 69.9
COC(=O)C12OCC34C(CC5C(C)=C(O)C(=O)CC5(C)C3C(O)C1O)OC(=O)C(OC(=O)/C=C(\C)C(C)C)C24 (stereo unspecified)	BL2 CD40 inh 92
CCN(CC)C(=O)c1ccc(NC(=O)c2cccc(S(=O)(=O)N3CCN(Cc4ccccc4)CC3)c2)cc1	none
CCOP(=O)(CCP(=O)(OCC)OCC)OCC.C[CH2][Sn]([Cl])([Cl])[CH2]C	BL2 CD40 inh 59
OC[C@@H]1Nc2ccc(C#Cc3cccnc3)cc2[C@H]2NCC[C@@H]12	none
COC(=O)[C@H]1[C@H](CO)[C@H]2Cn3c(ccc(/C=C/c4ccccc4)c3=O)[C@@H]1N2CC1CCCC1	none
CC1=C[C@H]2[C@]3(O)[C@H](C)[C@@H](O)[C@@]4(O)[C@H]([C@@H]3C=C(CO)C[C@]2(O)C1=O)C4(C)C	none
COC(=O)[C@@H]1[C@@H](CO)[C@@H]2Cn3c(cccc3=O)[C@@H]2N1CC1CC1	none
Cc1ccc(OC(=O)N(C)C[C@H]2OCc3ccccc3-c3c(n(C)c4ccccc34)C(=O)N([C@H](C)CO)C[C@@H]2C)cc1	none
Oc1ccc2c3c1OC1c4oc5ccccc5c4CC4(O)C(C2)N(CC2CC2)CCC314 (stereo unspecified)	none
C[C@H]1CN([C@@H](C)CO)C(=O)CCCn2cc(nn2)CO[C@H]1CN(C)C(=O)Oc1ccc2ccccc2c1	none
O=C(O)[C@@H]1[C@@H](CO)[C@@H]2Cn3c(ccc(C4=CCCCC4)c3=O)[C@H]1N2C(=O)Cc1ccccn1	none
O=C(Cc1ccccc1)N1CC2(C1)[C@H](c1ccccc1)[C@H](CO)N2Cc1cccc(Cl)c1	none
COC(=O)[C@@H]1[C@@H](CO)[C@@H]2Cn3c(ccc(-c4ccccc4F)c3=O)[C@H]1N2C(C)=O	none
O=C(Cc1ccncc1)N1CCCCN2[C@H](CO)[C@H](c3ccc(C#Cc4ccccc4F)cc3)[C@@H]2C1	none
CN1[C@@H]2CN(CC(F)(F)F)C[C@H]1C2c1ccc(Br)cc1 (stereo partly specified)	none
O=C1CCC2(O)C3Cc4ccc(O)c5c4C2(CCN3CC2CC2)C1O5 (stereo unspecified)	none
O=C(Cc1ccccn1)N1CCCCN2[C@H](CO)[C@H](c3ccc(Br)cc3)[C@H]2C1	none
COc1ccc(OC(=O)N(C)C[C@@H]2OCc3ccccc3-c3c(n(C)c4ccccc34)C(=O)N([C@@H](C)CO)C[C@@H]2C)cc1	none
NC(=NCCc1ccc(I)cc1)SCCCc1cnc[nH]1	none
O=C1CNC[C@@H]2[C@@H](c3ccc(Br)cc3)[C@H](CO)N12	none
O=C(O)[C@H]1[C@H](CO)[C@H]2Cn3c(ccc(-c4ccncc4)c3=O)[C@@H]1N2S(=O)(=O)c1ccccc1F	none
CCN(CC)C(=O)c1ccc(NC(=O)Nc2ccccc2F)cc1	BL2 CD40 inh 83.5
CC(C)NC(=O)N1C[C@@H]2C(c3ccccc3)[C@H](C1)N2C (stereo partly specified)	none
CC12CCC3C(CCC4(O)CC(O)CCC34C=NO)C1(O)CCC2C1=COC(=O)C1 (stereo unspecified)	BL2 CD40 inh 56.0
